# Most compounds without a hit are left out; they make up all but 2.9% or so of the library.
# PAFAH2 inh: inhibitors of human PAFAH2. Q99487. recombinant PAFAH2, FP-rhodamine activity probe, fluorescence polarization. inhibition, % at 3.39 µM. 0.99% of 340,000 active. AID 492956;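 active means inhibition above the mean over all tested compounds plus 3 SD, cut at about 30% in these data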;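 further: inhibitors block probe labeling of enzyme so polarization drops; 0% = enzyme with DMSO and 100% = wells lacking PAFAH2 protein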
# PAFAH1B3 inh: PAFAH1B3 (human) inhibition; inhibition, % at 3.39 µM; Q15102; AID 492972; recombinant PAFAH1B3, FP-rhodamine probe, fluorescence polarization; 0.28% of 340,000 active;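 active means inhibition above the screen-wide average of all tested compounds plus 3 SD, cut at about 25% in these data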;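 further: 0% = enzyme with DMSO only and 100% = wells lacking PAFAH1B3 protein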
# Target sequence (Q15102 whole entry, looked up): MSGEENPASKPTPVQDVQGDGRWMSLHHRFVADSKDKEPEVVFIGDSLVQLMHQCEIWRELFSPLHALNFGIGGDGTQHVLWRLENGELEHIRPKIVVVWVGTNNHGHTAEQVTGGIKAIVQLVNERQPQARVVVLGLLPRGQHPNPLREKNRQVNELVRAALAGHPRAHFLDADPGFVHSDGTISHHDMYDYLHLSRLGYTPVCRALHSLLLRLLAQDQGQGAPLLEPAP
# PME-1 inh: PME-1 (human) inhibition; 0.53% of 320,000 active; recombinant PME-1, FP-Rh probe fluorescence polarization; Q9Y570; inhibition, % at 5.9 µM; AID 2130;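 active means inhibition above the campaign mean of all compounds plus 3 SD, cut at about 26% in these data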;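 further: competitive labeling of PME-1 active site by serine hydrolase directed probe; 0% = PME-1 with DMSO and 100% = wells lacking PME-1 enzyme; inhibitors block probe labeling so polarization falls and inhibition rises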
# Target sequence (Q9Y570 whole entry, looked up): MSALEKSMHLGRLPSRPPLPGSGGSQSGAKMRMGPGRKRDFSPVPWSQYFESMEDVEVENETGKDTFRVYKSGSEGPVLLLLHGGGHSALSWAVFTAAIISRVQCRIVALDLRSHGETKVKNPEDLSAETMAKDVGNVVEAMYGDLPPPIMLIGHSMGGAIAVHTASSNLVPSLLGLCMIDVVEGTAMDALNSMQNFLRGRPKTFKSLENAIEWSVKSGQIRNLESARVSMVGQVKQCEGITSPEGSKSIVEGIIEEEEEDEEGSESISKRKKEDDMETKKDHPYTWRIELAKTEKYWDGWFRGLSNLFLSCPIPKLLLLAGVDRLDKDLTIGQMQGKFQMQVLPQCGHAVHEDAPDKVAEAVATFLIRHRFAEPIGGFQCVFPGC
# pPAFAH FP inh: inhibitors of human plasma PAF acetylhydrolase (pPAFAH). AID 463082. inhibition, % at 3.39 µM. recombinant pPAFAH, FP-rhodamine probe fluorescence polarization. 1.5% of 330,000 active;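 active means inhibition above the mean inhibition across the screen plus 3 SD, cut at about 25% in these data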;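 further: inhibitors block binding of the rhodamine activity-based probe so polarization drops; 0% = enzyme with DMSO and 100% = wells lacking pPAFAH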
# PAFAH1B2 inh: PAFAH1B2 (human) inhibition; P68402; recombinant PAFAH1B2, FP-rhodamine activity probe, fluorescence polarization; inhibition, % at 3.39 µM; 1.2% of 340,000 active; AID 492953;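 active means inhibition above the mean of all tested compounds plus 3 SD, cut at about 24% in these data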;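 further: 0% = enzyme with DMSO and 100% = wells lacking PAFAH1B2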
# Fam108B inh: blocks mouse Fam108B hydrolase in RBBP9 counter-screen; recombinant Fam108B, FP-Rh probe fluorescence polarization; inhibition, % at 9.51 µM; 0.33% of 300,000 active; AID 1947;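 active means inhibition above the screen mean inhibition plus 3 SD, computed separately per campaign, cut at about 18% in these data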;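 further: inhibitors lower polarization as less probe binds the enzyme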
# PAFAH2 confirm: PAFAH2 (human) inhibition, confirmed. shares compounds with PAFAH2 inh. recombinant PAFAH2, FP-rhodamine activity probe, fluorescence polarization. inhibition, % at 3.39 µM. 65% of 2,300 active;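 active means mean inhibition over three repeats above a set limit taken from the earlier primary screen, cut at about 30% in these data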;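 further: inhibitor blocks binding of rhodamine activity probe so polarization falls; 0% = enzyme with DMSO and 100% = wells lacking PAFAH2 protein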
# The depositor's hits bear a star; / = no result shown.
SMILES,PAFAH2 inh,PAFAH1B3 inh,PME-1 inh,pPAFAH FP inh,PAFAH1B2 inh,Fam108B inh,PAFAH2 confirm
COc1cc(NC(=O)C2=C(C)OCCS2)c(Cl)cc1C(=O)NCCN(C)C,-3,5,-3,5,0,-2,/
CC1=NN(c2ccccc2)C(=O)/C1=C\c1c(C)[nH]n(-c2ccccc2)c1=O,-4,4,-1,1,-2,3,/
CCCCCCc1nc2c(=O)[nH]c3ccccc3c2o1,3,5,-3,1,6,1,/
CC(=O)C1=C(O)C(=O)N(c2cc(C(C)(C)C)on2)C1c1ccc(C(C)C)cc1 (stereo unspecified),16,-3,-7,-10,5,0,/
Cc1ccc(NC2c3ncccc3C(=O)N2Cc2cccs2)cc1C (stereo unspecified),69*,1,1,-2,0,5,-8
O=C1CNC(=S)N1C1CCCCCC1,-9,2,-10,-2,9,0,/
Cc1cccc(NC(=O)CNC(=O)c2ccc(-n3cncn3)c([N+](=O)[O-])c2)c1C,38*,5,1,-2,-4,-1,-3
Nc1ccc(-c2nc3nc(N)nc(N)c3nc2-c2ccc(N)cc2)cc1,4,7,1,6,3,-4,/
Cc1cc(C(=O)NN=C2CCCCCCC2)c2ccccc2n1,9,5,7,3,6,7,/
O=C(COC(=O)c1ccccc1C(=O)N1CCN(c2ccccc2)CC1)Nc1ccc(F)cc1,74*,-1,1,5,2,3,60*
CS(=O)(=O)c1ccc(Cl)c(NC(=O)COC(=O)c2ccc(S(=O)(=O)N3CCCC3)cc2)c1,-2,0,/,7,0,/,/
Cc1ccc(C2CC(=O)N3CN(c4ccc(Br)cc4)CSC3=C2C#N)o1 (stereo unspecified),32*,6,5,56*,4,5,9
COc1ccc(NS(=O)(=O)c2cc(NC(=O)c3ccccn3)ccc2OC)cc1Br,-3,10,/,-1,-3,/,/
O=C(NNC(=S)NCc1ccco1)c1ccc(Cl)s1,11,3,-1,6,-4,10,/
CCOC(=O)C1C(=O)N(C(=O)c2ccc(OC)cc2)CC1c1ccccc1 (stereo unspecified),95*,11,9,18,1,0,75*
O=C(COC(=O)/C=C/c1ccccc1)NNC(=O)c1ccccc1F,7,5,/,/,6,/,/
O=C(COC(=O)c1ccc(O)cc1O)Nc1cc(-c2ccccc2)nn1-c1ccccc1,-14,-4,-6,-1,-4,-12,/
COc1ccc(C(=O)OCC(=O)NCC2CCCCC2)cc1F,85*,1,/,/,3,/,72*
Cc1ccc(NC(=O)COC(=O)c2ccc(Cl)cc2)cc1S(=O)(=O)N(C)C,61*,-3,3,11,-7,-9,56*
Cn1nnnc1SCC1=C(C(=O)O)N2C(=O)C(NC(=O)C3CC3c3ccccc3)C2SC1 (stereo unspecified),44*,-3,2,1,7,-3,6
O=C(NCc1ccc(F)cc1)c1cc2ccccc2o1,0,5,-9,-3,2,0,/
COc1ccc(NC(=O)CCN2CCN(Cc3ccccc3)CC2)c(OC)c1,5,13,2,2,8,1,/
COC(=O)c1cc(OC)c(OC)cc1NC(=O)c1csc(C)c1,-6,-2,3,2,-2,-3,/
O=C(COC(=O)c1ccc2c(c1)OCO2)Nc1cccc(F)c1,81*,-3,1,7,0,/,84*
Nc1ccc(C(=O)OCC(=O)NC(=O)c2ccccc2)cc1[N+](=O)[O-],38*,5,3,6,-3,0,22
SMILES,PAFAH2 inh,PAFAH1B3 inh,PME-1 inh,pPAFAH FP inh,PAFAH1B2 inh,Fam108B inh,PAFAH2 confirm
O=C(C[C@H]1C/C=C\CC[C@H](Cc2ccc(F)cc2)C(=O)OCCNC1=O)NCCO,1,11,/,7,5,/,/
Oc1ccc(Br)cc1-c1cc(-c2ccccc2)n[nH]1,-15,-10,-28,6,-3,-24,/
OCc1cccc[n+]1Cc1ccccc1,13,-5,-4,-4,0,2,/
O=C(O)/C=C/C(=O)NCCNc1ncc(C(F)(F)F)cc1Cl,54*,2,-1,6,6,-1,38*
Cc1ccc(/C=C/C(=O)OCC(=O)Nc2cccc(S(=O)(=O)N(C)C)c2)o1,67*,-1,2,6,3,2,39*
O=C(COC(=O)c1ccco1)Nc1cc(S(=O)(=O)N2CCOCC2)ccc1Cl,58*,8,/,0,6,/,35*
Cc1cc(/C=C2\SC(N)=NC2=O)c(C)n1-c1ccccc1,49*,-4,0,7,0,-8,33*
O=P(CCc1ccccc1)(c1ccccc1)c1ccccc1,0,3,/,/,2,/,/
O=C(C1CC(=O)N(c2ccc(F)cc2)C1)N1CCCCC1 (stereo unspecified),-4,2,-6,-5,3,1,/
Cc1cc(C)n(-c2ccc(C(=O)OCC(=O)Nc3cc(S(C)(=O)=O)ccc3Cl)cc2)n1,36*,8,1,23,2,/,29
O=c1oc(-c2ccco2)nc2sc3c(c12)CCCC3,72*,3,-7,3,4,17,63*
CC(=O)c1c(C)[nH]c(C(=O)OCC(=O)Nc2ccc(Cl)cc2[N+](=O)[O-])c1C,48*,-1,2,4,6,1,32*
C=CCNC(=O)COC(=O)/C=C/c1cccs1,49*,6,-1,-2,1,7,26
COCCN(C(=S)Nc1c(C)cccc1C)C(C)c1cccs1 (stereo unspecified),51*,-2,3,2,1,3,39*
CCCCn1c(/C=C/c2ccco2)nc2ccccc21,4,0,-6,16,-1,-6,/
CCCCCCC(=O)Nc1c(O)c2ccccc2[nH]c1=O,42*,11,-1,2,10,5,22
O=C(COC(=O)c1cccs1)NCCCc1ccccc1,47*,1,2,5,4,-7,28
CCC1(c2ccccc2)NC(=O)N(CC(=O)NC2CCCCCC2)C1=O (stereo unspecified),4,3,/,3,8,/,/
CC1CCCCC1NC(=O)COC(=O)/C=C/c1ccco1 (stereo unspecified),84*,13,0,8,6,/,74*
Cc1cc(C)cc(-c2nnc(SCC(=O)c3c(N)n(C4CC4)c(=O)[nH]c3=O)o2)c1,-4,5,/,/,1,/,/
CC(=O)c1c(C)[nH]c(C(=O)Nc2ccc(Cl)c(S(=O)(=O)N(C)C)c2)c1C,-10,11,17,-3,5,-2,/

# Assay outcomes as filed in PubChem BioAssay.
